According to PubChem BioAssay (EPA / NIEHS):
Records with an inconclusive call do not appear. The source made the active and inactive calls. Rule for the calls, unless noted: active = hit-call score of the fitted dose curve at least 0.9, where 1 is the maximum; inactive = score below 0.9.

Columns and labels:
[1] = CCTE_Shafer_MEA_acute_LDH: CCTE's Lactate Dehydrogenase Assay for Cytotoxicity in the Neural Acute Assay, Shafer Lab (AID 2284086; active = hit-call score of the fitted dose curve at least 0.9, where 1 is the maximum;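 note: active means LDH release rises above DMSO vehicle level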)
How it was run: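 Medium from rat cortical neuron MEA cultures sampled right after the 40 min compound-exposure recording; released LDH measured by absorbance at 490 nm. Analyzed as signal gain relative to DMSO.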

[2] = CCTE_Shafer_MEA_dev_mutual_information_norm: CCTE's Neural Network Formation Assay for Mutual Information Normalization, Shafer Lab (AID 2284091);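 note: mutual information between electrodes summarised as area under curve across four recording days; potency is for a decrease in mutual information relative to DMSO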
How it was run: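 Developing rat cortical networks on 16-electrode MEA wells are treated throughout formation (DIV 0–12). Shared electrode information is recorded four times, converted to area-under-curve, and fitted for decreases against DMSO vehicle.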

[3] = IUF_NPC1a_proliferation_area_72hr: Leibniz Research Institute for Environmental Medicine (IUF) 72-hour Neural Progenitor Cell Proliferation Area Assay (NPC1a) (AID 2284208)
How it was run: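 Spheres of 0.3 mm are plated singly in growth-factor medium and exposed from day 0. After three days at 37C and 5% CO2, sphere area is measured by phase contrast imaging, with activity referenced to DMSO.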

[4] = IUF_NPC1_viability_72hr: Viability Assessment at 72 hours in the Leibniz Research Institute for Environmental Medicine (IUF) Neural Progenitor Cell Proliferation Assay (NPC1) (AID 2284209)
How it was run: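 Single spheres (0.25-0.35 mm) of human fetal cortex-derived neural progenitor cells were grown in proliferation medium with EGF and FGF at 37C and 5% CO2. They were exposed for 72 h without renewal, and viability was read by alamar blue resorufin fluorescence.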

[5] = CCTE_Mundy_HCI_Cortical_Synap_Neur_Matur_NeuriteSpotCountPerNeuriteLength: CCTE's Synaptogenesis and Neurite Maturation Assay in rat cortical cells for Neurite Spot Count per Neurite Length, Mundy Lab (AID 2284210)
How it was run: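 Primary rat cortical neurons, compound exposure DIV 7–12, 288.33 h endpoint. Hoechst, anti-MAP2 and anti-synaptophysin labelling; neurite-associated puncta per neurite length scored by automated imaging relative to DMSO controls.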

[6] = CCTE_Mundy_HCI_Cortical_Synap_Neur_Matur_BPCount: CCTE's Synaptogenesis and Neurite Maturation Assay in rat cortical cells for Branch Point Count, Mundy Lab (AID 2284211)
How it was run: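 Rat primary cortical cultures, AraC added DIV 5; chemicals dosed DIV 7 through DIV 12. Fixed cells stained for MAP2, synaptophysin and Hoechst; neurite branch points counted by automated high-content imaging, fitted relative to DMSO.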

[7] = CCTE_Mundy_HCI_Cortical_NOG_NeuriteCount: CCTE's Neurite Outgrowth Assay in rat cortical cells for Neurite Count, Mundy Lab (AID 2284212);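 note: cells fixed about two days after chemical exposure began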
How it was run: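 Neurite number per cell from high-content imaging of betaIII-tubulin immunostaining, with Hoechst nuclear counterstain.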

[8] = CCTE_Mundy_HCI_Cortical_NOG_NeuriteLength: CCTE's Neurite Outgrowth Assay in rat cortical cells for Neurite Length, Mundy Lab (AID 2284213)
How it was run: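 Neurite length was read by high-content imaging of βIII-tubulin-labelled neurites in rat primary cortical cultures. Activity was fitted relative to DMSO.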

[9] = CCTE_Mundy_HCI_Cortical_Synap_Neur_Matur_NeuriteLength: CCTE's Synaptogenesis and Neurite Maturation Assay in rat cortical cells for Neurite Length, Mundy Lab (AID 2284214)
How it was run: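 Rat primary cortical cultures, AraC added DIV 5, dosed DIV 7 through DIV 12 […]. Fixed, MAP2/synaptophysin immunostained with Hoechst; neurite length by high-content imaging, fitted in positive direction versus DMSO.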

[10] = CCTE_Mundy_HCI_Cortical_Synap_Neur_Matur_SynapseCount: CCTE's Synaptogenesis and Neurite Maturation Assay in rat cortical cells for Synapse Count, Mundy Lab (AID 2284218)
How it was run: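 Rat primary cortical cultures, AraC at DIV 5, chemical dosing DIV 7 to DIV 12 (288.33 h). Fixed cells stained for MAP2, synaptophysin and Hoechst; synapses per neuron counted by high-content imaging, loss of signal versus DMSO.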

[11] = CCTE_Mundy_HCI_Cortical_Synap_Neur_Matur_NeuriteCount: CCTE's Synaptogenesis and Neurite Maturation Assay in rat cortical cells for Neurite Count, Mundy Lab (AID 2284222);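 note: exposure from day 7 to day 12 in vitro with readout at day 12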
How it was run: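 In this multiplexed morphology readout, rat primary cortical neurons are fixed at DIV 12 following dosing at DIV 7 and stained for MAP2, synaptophysin and nuclei. High-content image analysis yields neurite count.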

[12] = CCTE_Mundy_HCI_Cortical_Synap_Neur_Matur_CellBodySpotCount: CCTE's Synaptogenesis and Neurite Maturation Assay in rat cortical cells for Cell Body Spot Count, Mundy Lab (AID 2284223)
How it was run: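 Rat cortical neurons; AraC @ DIV 5; dose + media change DIV 7; fix DIV 12; anti-MAP2/anti-synaptophysin IF, Hoechst; HCI count of soma synaptophysin puncta/neuron; DMSO = negative control.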

[13] = CCTE_Mundy_HCI_hNP1_Pro_ResponderAvgInten: CCTE's Proliferation Assay in human neuroprogenitor cells, Mundy Lab (AID 2284224; active = hit-call score of the fitted dose curve at least 0.9, where 1 is the maximum)
How it was run: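 Proliferation was scored as BrdU labelling intensity in human neural progenitors derived from WA09 embryonic cells, measured 26.25 hours after chemical dosing. Activity was fitted relative to DMSO.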

[14] = CCTE_Mundy_HCI_Cortical_NOG_NeuronCount: CCTE's Neurite Outgrowth Assay in rat cortical cells for Neuron Count, Mundy Lab (AID 2284236; active = hit-call score of the fitted dose curve at least 0.9, where 1 is the maximum;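 note: neurons counted by imaging betaIII-tubulin and Hoechst stained cortical cells; cells exposed to compound for about 48 hours before fixation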)
How it was run: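 Read-out: neuron number by high-content imaging of betaIII-tubulin (Alexa Fluor-488) and Hoechst-labelled rat primary cortical cells.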

[15] = CCTE_Mundy_HCI_Cortical_NOG_BPCount: CCTE's Neurite Outgrowth Assay in rat cortical cells for Branch Point Count, Mundy Lab (AID 2284237)
How it was run: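 Measured 50.33 h after dosing, this morphology endpoint uses rat primary cortical cultures labelled for betaIII-tubulin. Branch points are quantified by high-content imaging, with DMSO as negative control and baseline.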

[16] = CCTE_Mundy_HCI_hNP1_Casp3_7: CCTE's Caspase-Glo 3/7 Assay in human neuroprogenitor cells for Apoptosis, Mundy Lab (AID 2284240)
How it was run: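 Apoptosis is scored by activated caspase-3/7 luminescence in WA09-derived neural progenitor cells, measured 26.5 h after chemical dosing. Values represent gain of signal relative to DMSO vehicle.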

[17] = CCTE_Mundy_HCI_hNP1_CellTiter: CCTE's Cell Titer-Glo 2 Assay in human neuroprogenitor cells for Viability, Mundy Lab (AID 2284241; active = hit-call score of the fitted dose curve at least 0.9, where 1 is the maximum)
How it was run: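 Human neural progenitor cells (hNP1, WA09-derived) were plated on poly-L-ornithine/laminin and grown 40 to 44 hours at 37 °C, 5% CO2 before chemical addition. Twenty-four hours later, ATP was measured by CellTiter-Glo luminescence; loss of signal versus DMSO indicates reduced viability.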

[18] = IUF_NPC2c_oligodendrocyte_migration_120hr: Leibniz Research Institute for Environmental Medicine (IUF) 120-hour Neural Progenitor Cell Migration Assay for Oligodendrocyte Migration (NPC2c) (AID 2284297)
How it was run: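 Read-out is the mean distance of O4-positive oligodendrocytes from the sphere core edge at 120 h, normalized to radial glia migration and fitted in the gain direction against DMSO. Spheres of primary human neural progenitors differentiated on laminin under continuous compound exposure.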

[19] = IUF_NPC2a_radial_glia_migration_120hr: Leibniz Research Institute for Environmental Medicine (IUF) 120-hour Neural Progenitor Cell Migration Assay for Radial Glia Migration (NPC2a) (AID 2284298)
How it was run: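 Readout: distance in um from sphere core edge to migration-area edge, derived from Hoechst nuclei density with a threshold-defined polynomial boundary. Spheres: hNPC, GW 16-19, 0.3 mm, on PDL/laminin; exposure 5 days; DMSO is baseline.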

[20] = IUF_NPC2b_neuronal_migration_120hr: Leibniz Research Institute for Environmental Medicine (IUF) 120-hour Neural Progenitor Cell Migration Assay for Neuron Migration (NPC2b) (AID 2284300)
How it was run: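 Read-out is mean distance from sphere edge to each TUBB3-positive neuron at 120 h, expressed relative to radial glia migration distance and to DMSO baseline. Single 0.3 mm human NPC spheres differentiated on laminin under continuous compound exposure.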

[21] = IUF_NPC3_neuronal_differentiation_120hr: Leibniz Research Institute for Environmental Medicine (IUF) 120-hour Neuronal Differentiation Assay (NPC3) (AID 2284301)
How it was run: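 Single 0.3 mm neurospheres from human fetal cortex were plated in differentiation medium containing test compound. Medium was half-replaced on day 3. After 120 h cells were fixed, immunostained and imaged, and neuronal fraction was scored against DMSO control.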

[22] = IUF_NPC4_neurite_length_120hr: Leibniz Research Institute for Environmental Medicine (IUF) 120-hour Neuronal Morphology Assay for Neurite Length (NPC4) (AID 2284302)
How it was run: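 Read-out is mean neurite length in µm of TUBB3-positive neurons, skeletonized from high-content fluorescence images after 120 h. Single 0.3 mm primary human neural progenitor spheres differentiated on poly-D-lysine/laminin under continuous compound exposure; DMSO was baseline.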

[23] = IUF_NPC5_oligodendrocyte_differentiation_120hr: Leibniz Research Institute for Environmental Medicine (IUF) 120-hour Oligodendrocyte Differentiation Assay (NPC5) (AID 2284304; active = hit-call score of the fitted dose curve at least 0.9, where 1 is the maximum;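 note: primary human fetal neural progenitor spheres plated to migrate and differentiate; share of O4-positive cells among Hoechst nuclei found by CNN image analysis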)
How it was run: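 Oligodendrocyte differentiation was scored after 120 h as the O4-positive share of Hoechst-stained nuclei across the neurosphere migration area, using a trained convolutional neural network on high-content fluorescence images. Human fetal neural progenitor spheres were dosed from day 0, normalised to DMSO.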

[24] = IUF_NPC2-5_cytotoxicity_72hr: Cytotoxicity Assessment at 72 hours in the Leibniz Research Institute for Environmental Medicine (IUF) Neural Progenitor Cell Migration and Differentiation Assay for Cytotoxicity (NPC2-5) (AID 2284306; active = hit-call score of the fitted dose curve at least 0.9, where 1 is the maximum;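 note: LDH release into supernatant measured by resorufin fluorescence marking membrane damage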)
How it was run: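 Membrane integrity loss was scored from fluorescence (RFU) of resorufin generated by LDH in culture supernatant, 72 h after dosing. Differentiating human progenitor spheres received seven serial compound concentrations alongside a solvent control.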

[25] = IUF_NPC2-5_cytotoxicity_120hr: Cytotoxicity Assessment at 120 hours in the Leibniz Research Institute for Environmental Medicine (IUF) Neural Progenitor Cell Migration and Differentiation Assay (NPC2-5) (AID 2284307; active = hit-call score of the fitted dose curve at least 0.9, where 1 is the maximum)
How it was run: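 Sphere plating starts differentiation and exposure together at day 0. Compound solution is half-replaced on day 3. At 120 h, medium supernatant is taken for an LDH membrane-integrity read based on resazurin reduction to resorufin fluorescence.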

[26] = IUF_NPC2-5_cell_number_120hr: Cell Number Assessment at 120 hours in the Leibniz Research Institute for Environmental Medicine (IUF) Neural Progenitor Cell Migration and Differentiation Assay (NPC2-5) (AID 2284308);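 note: count of Hoechst-stained nuclei in migration zone around plated human neural progenitor spheres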
How it was run: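 hNPC spheres, one per well, PDL/laminin, N2 medium, 37C, 5% CO2. Dosing day 0 → half-medium change with fresh compound day 3 → fix 120 h. Readout: Hoechst+ nuclei count, migration area; 7 concentrations plus solvent control.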

[27] = IUF_NPC2-5_viability_120hr: Viability Assessment at 120 hours in the Leibniz Research Institute for Environmental Medicine (IUF) Neural Progenitor Cell Migration and Differentiation Assay (NPC2-5) (AID 2284312)
How it was run: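 Alamar blue resorufin fluorescence read after 5 days of differentiation, with compound present from day 0 and replenished at day 3. Primary hNPC spheres on laminin-coated plates, 37C; seven concentrations plus solvent control, fitted against DMSO.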

[28] = CCTE_Mundy_HCI_iCellGluta_NOG_NeuriteLength: CCTE's Neurite Outgrowth Assay in iCellGluta cells for Neurite Length, Mundy Lab (AID 2284318; active = hit-call score of the fitted dose curve at least 0.9, where 1 is the maximum)
How it was run: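 Automated high-content imaging of betaIII-tubulin (Alexa Fluor-488) and Hoechst-stained cells gave neurite length, normalized to the DMSO baseline.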

[29] = IUF_NPC1_cytotoxicity_72hr: Cytotoxicity Assessment at 72 hours in the Leibniz Research Institute for Environmental Medicine (IUF) Neural Progenitor Cell Proliferation Assay (NPC1) (AID 2284332; active = hit-call score of the fitted dose curve at least 0.9, where 1 is the maximum;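 note: rising LDH signal means more cytotoxicity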)
How it was run: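 Human fetal neural progenitor spheres (0.3 mm) in EGF/FGF proliferation medium, 37C, exposed 72 h without renewal. LDH release in supernatant read by resorufin fluorescence; gain of signal scored relative to dynamic range.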

[30] = CCTE_Mundy_HCI_iCellGluta_NOG_NeuriteCount: CCTE's Neurite Outgrowth Assay in iCellGluta cells for Neurite Count, Mundy Lab (AID 2284342; active = hit-call score of the fitted dose curve at least 0.9, where 1 is the maximum;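 note: chemical exposure about 48 hours starting 2 hours after plating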)

Measured: AC50

CC1(C)[C@@H](C=C(Cl)Cl)[C@@H]1C(=O)O[C@@H](C#N)c1ccc(F)c(Oc2ccccc2)c1
active: [2] 2390 nM
inactive: all other assays above
